HT1080 IDH1KD tx = qHTS for induction of synthetic lethality in tumor cells producing 2HG: qHTS for the HT-1080-IDH1KD cell line; HT-1080 IDH1 knockdown viability, ATP luminescence, 48 h; 2% of 360,000 active; AID 686971, 2013; Potency, µM (top dose mostly 46.1 µM), inactives show top-dose activity, negative = toxicity, most hits filed as cytotoxic;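 also: 0% = DMSO wells and -100% = cell-free medium wells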
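HT-1080-IDH1KD cells (IDH1 knocked down), 750/well in RPMI with 5% FBS, treated with compound 48 h at 37 degrees C. Viability by CellTiter-Glo luminescence, normalised to DMSO and no-cell wells; concentration-response curves classed.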
KB-V1 cytotox = qHTS assay for MDR1-selective chemotherapeutics: Primary screen using the drug-selected MDR subline cells KB-V1 | KB-V1 MDR cells viability, CellTiter-Glo, 72 h | Potency, µM (top dose mostly 46.1 µM), usual class: cytotoxic | 3.4% of 400,000 active | AID 1347076, 2019; also: % is scaled to controls: 0 for no effect and ±100 for the full control effect; nearly all actives have a fitted effect of over 60% in size
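Following 72 h at 37 degrees C with compound, KB-V1 cell viability was read by CellTiter-Glo luminescence, medium being phenol-red-free DMEM plus 10% FBS; concentration-response parameters came from normalized, curve-fitted qHTS data.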
HT1080NT lethal = qHTS for induction of synthetic lethality in tumor cells producing 2HG: qHTS for the HT-1080-NT fibrosarcoma cell line. HT-1080-NT fibrosarcoma viability, CellTiter-Glo ATP luminescence, 48 h. Potency, µM (top dose mostly 46.1 µM), for the others: at the top dose activity, negative = less viability, usual class: cytotoxic. 1.6% of 360,000 active;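 also: NT is the 2HG producing partner of a matched IDH1 knockdown line; 0% = DMSO-treated cells and -100% = media-only wells without cells; nearly all actives have a fitted effect of over 55% in size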
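Compounds were tested in concentration-response format on HT-1080-NT cells for 48 hours at 37 degrees C. Cell viability came from CellTiter-Glo luminescence; curves were classified by r2, response magnitude and activity.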
ATXN viability = Viability Counterscreen for Primary qHTS for Inhibitors of ATXN expression; S2 cells (HEK-293 line with an ATXN2-luciferase reporter) viability, CellTiter-Fluor protease fluorescence, 24 h; 0.49% of 400,000 active; Potency, µM (titrated, usually from 56.7 µM), hits mostly cytotoxic; AID 651635, 2014; also: nearly all actives have a fitted effect of over 40% in size
ATXN2 expr inh = Primary qHTS for Inhibitors of ATXN expression | Potency, µM (titrated, usually from 57 µM), for the others: top-dose activity change, negative = inhibition, usual class: inhibitors | AID 1745845, 2022 | HEK-293 ATXN2-luciferase reporter, luminescence, 24 h | 0.72% of 360,000 active; also: % is scaled to controls: 0 for no effect and ±100 for the full control effect; nearly all actives have a fitted effect of over 55% in size
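qHTS (up to 57 uM final) was run with 24 h compound exposure of reporter cells at 37 °C. Each well was multiplexed: SteadyGlo luminescence measured ATXN2-luciferase expression after a fluorogenic Gly-Phe-AFC viability readout (25 uM final).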
KB-3-1 tox = qHTS assay for MDR1-selective chemotherapeutics: Primary screen using the parental adenocarcinoma cell KB-3-1; Potency, µM (top dose mostly 46.1 µM), hits mostly cytotoxic; AID 1347075, 2019; 1.4% of 400,000 active; KB-3-1 viability, CellTiter-Glo ATP luminescence, 72 h; also: % is scaled to controls: 0 for no effect and ±100 for the full control effect; nearly all actives have a fitted effect of over 60% in size
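Here the drug-naive KB-3-1 line serves as comparator for MDR sub-line selectivity; cells received compound titrations, 72 h at 37 °C, then CellTiter-Glo readout.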
* = called active by the depositor; i = inactive; ? = inconclusive; nt = not tested or not shown. An excerpt weighted towards active compounds, which were near 6.2% of everything screened. Calls follow the shape of the dose curve; as a rule, active = well fitted curve in the direction sought with a large enough effect; inconclusive = small, poorly fitted or top-dose-only effect, or another doubt; inactive = no such curve, though single readings can be large; an effect the other way counts as inactive or inconclusive. Potency is read from the fitted curve at half-maximal effect.

SMILES | HT1080 IDH1KD tx | KB-V1 cytotox | HT1080NT lethal | ATXN viability | ATXN2 expr inh | KB-3-1 tox
COC(=O)C1=CN(c2ccc(OC)cc2)C=C(C(=O)OC)C1c1cccc(F)c1 | 13% | i | 7% | i | nt | i
O=C(COc1ccc(Cl)cc1)OCc1cc(=O)n2nc(-c3cccs3)sc2n1 | nt | i | nt | i | -14% | i
COc1ccc(O)c(-c2cc(-c3ccc(F)cc3)n[nH]2)c1 | 23µM* | i | ? | i | 99% | i
Cc1cc(C)nc(N2CCC(C(=O)NCCc3ccc(F)cc3)CC2)n1 | 0% | 13µM* | 1% | i | -8% | i
C=CC[C@H](c1ccc(F)cc1)N(CC(C)C)S(=O)(=O)C=C | nt | i | nt | nt | nt | ?
CN(C)c1c(Cl)cc(/C=C/c2ccnc3ccccc23)cc1Br | nt | 16µM* | nt | nt | nt | 18µM*
COc1ccc(N2Cc3ccccc3C2=O)cc1 | ? | ? | ? | ? | -3% | ?
N=c1ccn(Cc2cccc(F)c2)cc1 | -22% | i | ? | i | -23% | 23µM*
C=CCn1c(N)c(C(=O)Nc2cccc(C)c2)c2nc3ccccc3nc21 | ? | 21µM* | -9% | i | -6% | i
CCc1nc(Sc2nc(C)cc(C)n2)c2oc3ccccc3c2n1 | ? | 16µM* | ? | i | 17% | ?
CCSC1=C(C#N)C(c2ccccc2Cl)C(C(=O)c2cccs2)C(O)(C(F)(F)F)N1 (centres undefined) | ? | ? | ? | i | -1% | ?
ClC(=C\c1ccccc1)/C=N/N1CCN(c2ccccn2)CC1 | 8% | 18µM* | 4% | i | 1% | i
O=C(NCc1cccs1)C1CCCN1S(=O)(=O)c1ccccc1F (centres undefined) | -2% | 12µM* | 2% | ? | -10% | i
CC(C)CSc1ccccc1NC(=O)c1sc2nc(-c3ccncc3)ccc2c1N | nt | i | nt | i | 6% | i
COC(=O)/C(=C1/Oc2cc(C)oc(=O)c2S1)C(F)(F)F | 15µM* | i | -17% | nt | ? | i
CSc1cccc(NC(=O)C2CCCN(S(=O)(=O)c3ccc4c(c3)CCCN4C(C)=O)C2)c1 (centres undefined) | nt | ? | nt | ? | 0% | i
COc1ccccc1Nc1nnc(SCC(=O)N2CCCC2)s1 | 2% | 13µM* | 4% | i | 28% | i
CC1CCN(S(=O)(=O)N2CCC(C(=O)NCc3cccs3)CC2)CC1 | 8% | 18µM* | 18% | ? | -6% | i
CCOc1ccccc1NC(=O)C1CCN(S(=O)(=O)c2ccc3[nH]c4c(c3c2)CCCCC4)CC1 | nt | i | nt | nt | nt | i
CC1CCC2(C1)N=C(Nc1nc3ccccc3o1)NC1=C2C(=O)CCC1 (centres undefined) | nt | i | nt | nt | nt | i
COc1cccc(Cn2c(SCC(=O)N(C)c3ccccc3)nc3ccccc32)c1 | nt | ? | nt | ? | ? | i
CN1/C(=C/c2cccc[n+]2C)Sc2ccccc21 | ? | i | ? | i | ? | 1.5µM*
CCn1c(SCC(=O)N2CCCCCC2)nc2ccccc2c1=O | 3% | 9.2µM* | -8% | i | -27% | i
CC(=O)Nc1ccccc1-c1nc2ccccc2n(CC(=O)Nc2cccc(C)c2C)c1=O | nt | i | nt | nt | nt | i
Cc1ccc2cc(CCNC(=O)c3ccc(Br)o3)c(=O)[nH]c2c1 | 17% | 18µM* | 0% | i | -6% | ?

Assay outcomes: PubChem BioAssay, National Center for Advancing Translational Sciences (NCATS)
